{"source": "PubChem BioAssay AID720630", "about": "(Broad Institute, 2013)", "test": "caspase-3/7 apoptosis induction in HUVEC, dose response, mechanism study for HRAS target identification, cell-based, multiple timepoints, luminescence, dry powder (AID 720630)", "details": "caspase-3/7 luminescence; for caspase activation: at 35 µM (top of the series)", "key": {"[1]": {"details": "measured here: max caspase activation timepoint 1, at 0.001 µM, test 1, stronger effect = higher value"}}, "note": "Records with an inconclusive call do not appear. The source made the active and inactive calls. No rule for the calls is given here.", "data": [{"compound": "CCC(=O)N(c1ccc(OC)c(Cl)c1)C(C(=O)NCCc1ccccc1)c1cccs1", "note": "(stereo not drawn)", "values": [{"measurement": "caspase activation", "value": "8.9% (inactive)"}, {"measurement": "max activity", "setting": "[1]", "value": -18.6, "unit": "%"}, {"measurement": "max activity", "setting": "measured here: max caspase activation timepoint 2, at 16 µM, test 2, stronger effect = higher value", "value": -23.7, "unit": "%"}, {"measurement": "max activity", "setting": "measured here: max caspase activation timepoint 3, at 4.2 µM, test 3, stronger effect = higher value", "value": -13.9, "unit": "%"}]}, {"compound": "Cc1onc(C(=O)N2CCN(C(c3ccc(Cl)cc3)c3ccc(Cl)cc3)CC2)c1[N+](=O)[O-]", "values": [{"measurement": "caspase activation", "value": "-6.38% (inactive)"}, {"measurement": "max activity", "setting": "[1]", "value": -21.9, "unit": "%"}, {"measurement": "max activity", "setting": "measured here: max caspase activation timepoint 2, at 1 µM, test 2, stronger effect = higher value", "value": -18.4, "unit": "%"}, {"measurement": "max activity", "setting": "measured here: max caspase activation timepoint 3, at 0.008 µM, test 3, stronger effect = higher value", "value": -32.1, "unit": "%"}]}]}
